Screen size: about 69,000 compounds; about 8,600 (12%) showed an effect of 50% or more. Many of the other results were omitted from the sample, so strong results are more common in it than they were.

The test deals with Plasmodium berghei. Description: Screen against P. berghei liver stage (PbLuc), transformed with Luciferase, at 10uM. The format is functional, HepG2. The following applies: tested at 10 uM.
On to `COc1cc2c(cc1C(=O)N1CCCCC1c1ccccn1)CCC2` (centres undefined), for which the INHIBITION stood at 11.6%.

Take `O=C(NC1CCc2nccn2C1)c1ccc(NC2CC2)nc1` (centres undefined): the INHIBITION was found to be 7.58%.

`Cc1cnn(C2CCCN(C(=O)c3ccc(Cn4ccnc4)cc3)C2)c1` (centres undefined): the INHIBITION is given as 16.9%.

With `CN(C)c1nccc(N(C)Cc2ncnn2C)n1`, the INHIBITION stood at 32%.

Consider `CCCc1nc(NCCCn2cccn2)c2c(n1)c(C)nn2CC`, for which the INHIBITION is 27.5%.

Turning to `COCCN1CCO[C@@H]2CN(C(=O)Cc3cccc(F)c3)CC[C@@H]2C1`, the INHIBITION came to 10.5%.

With `Cc1nc(CN2CCC(N(C)Cc3noc(C(C)C)n3)C2)oc1C` (centres undefined), the INHIBITION is 11.4%.

In the case of `Cc1c(C)n2c(SCC(=O)N3CCC(C)CC3)nnc2[nH]c1=O`, the INHIBITION came to -5.1%.

For `O=C(c1ccncc1F)N1CC2CC1(C(=O)N1CCCC1)C2`, the INHIBITION is 58%.

Regarding `CNc1nc(C(=O)N2C[C@@H]3CC[C@H]2CN(C2CCOCC2)C3)cs1`, the INHIBITION was 12.8%.

Turning to `Clc1cccc(C[C@@H]2NCCC[C@@H]2Nc2cccc(Cl)c2)c1`, the INHIBITION stood at 92.6%.

Consider `Cc1ccc(Br)c(S(=O)(=O)NCc2ccnn2C)c1`, for which the INHIBITION is on record as -24.4%.

As for `COc1ccc2[nH]cc(C(=O)N3C[C@@H](O)[C@H](N4CCOCC4)C3)c2c1`, the INHIBITION is reported as 29.5%.

In the case of `Cc1cc2c(=O)n(CC(=O)N3CCn4cccc4C3C(C)C)cnc2s1` (centres undefined), the INHIBITION is 3.4%.

In the case of `COc1ccccc1S(=O)(=O)Nc1cnc(O)cc1C`, the INHIBITION was determined as -13.6%.

For `COc1cc(-c2cc(C3CCOC3)c(C#N)c(N)n2)ccc1O` (centres undefined), the INHIBITION is recorded as 53%.

Take `Cn1ccc(CN2CCC3(CC2)CC(Nc2cnccn2)CO3)n1` (centres undefined): the INHIBITION is recorded as 46.7%.

Turning to `CCN1C[C@H]2[C@@H](C1)N(c1ncc(F)cn1)CC[C@H]2OC`, the INHIBITION was 84.5%.

Regarding `CC1CCN(c2cncc(CCC3CCCN3)n2)CC1` (centres undefined), the INHIBITION is given as 35.8%.

As to `CCC(=O)N1CCC(Cc2cnc(Nc3cnccn3)cn2)CC1`, the INHIBITION is listed as 16.5%.

Regarding `O=C(O)CSc1nc(-c2ccc3c(c2)CCC3)n[nH]1`, the INHIBITION is given as 11.4%.

Take `CO[C@@H]1CC[C@H]2[C@H]1OCCN2S(=O)(=O)C1CC1`: the INHIBITION is given as -15.2%.

As to `CCC(=O)NC1CCN(c2cccc(CC)c2)CC1`, the INHIBITION turned out to be 50.4%.

Turning to `COc1ccccc1CCN1CCCC(CN(C)Cc2ccc(C)o2)C1` (centres undefined), the INHIBITION was 22%.

With `CC(C)c1ncc2c(n1)CN(Cc1cccc(C(N)=O)c1)CC2`, the INHIBITION is on record as -34%.

Take `CCC(C)NC(=O)c1cc(Br)c2c(c1)OCCO2` (centres undefined): the INHIBITION was 23.5%.

In the case of `Cc1ccc2c(n1)N(CC(C)C)CCN(C(=O)Cc1ccccn1)C2`, the INHIBITION is 2.41%.

In the case of `c1cnc(N2CCCC3(CCN(Cc4ccsc4)C3)C2)nc1` (centres undefined), the INHIBITION came out at 53.2%.

As to `Cc1nc(N2C[C@@H](CN3CCCN(C)CC3)[C@@H](CO)C2)c2sccc2n1`, the INHIBITION stood at 26.6%.

For `COc1cccc(N2CCC(CNC(=O)NCc3ccco3)C2)c1` (centres undefined), the INHIBITION was determined as -51%.

As to `COc1ccc(C2=CCN(C(=O)C3CC(=O)N(C4CC4)C3)CC2)cc1` (centres undefined), the INHIBITION is 40.3%.

As for `Cc1nnc(N2CCCC3(CN(Cc4ccc(F)cc4)CCO3)C2)o1` (centres undefined), the INHIBITION is recorded as 57.4%.

Consider `CC(=O)NCC(=O)N1CCC2(CC1)NC(=O)CC2c1cnn(C)c1` (centres undefined), for which the INHIBITION was found to be 43.1%.

As to `CCCn1nccc1-c1nccnc1CC1CCN(C(C)=O)CC1`, the INHIBITION was found to be 19.3%.

For `CC1CCN(C(CNC(=O)CCn2cccn2)c2cccs2)CC1` (centres undefined), the INHIBITION was determined as 40.7%.

As to `CCN(C(=O)COC)C(c1cccnc1)c1ccc2c(c1)CCO2` (centres undefined), the INHIBITION amounted to 51.8%.

With `Cn1nnnc1SC1CCN(c2ccccc2Cl)C1=O` (centres undefined), the INHIBITION came out at 23.9%.

In the case of `c1cc(C2CCN(Cc3ccc4c(c3)OCO4)CC2)ccn1`, the INHIBITION was 19.4%.

Turning to `O=C(Cn1cc(-c2ccccc2)cn1)N1CCNC1=O`, the INHIBITION amounted to -7.53%.

Take `Cn1ncnc1NCc1ccc(F)cc1`: the INHIBITION is listed as -42.8%.

As to `O=C(Nc1nncs1)N1CCC(CCc2ccc(O)cc2)CC1`, the INHIBITION was determined as 12.5%.

Consider `COCCN1CCC(CNc2nccc(-c3cnn(C)c3)n2)CC1`, for which the INHIBITION is 13.3%.

In the case of `O=C([C@H]1C[C@@H]2CCN(C3CCOCC3)C[C@H]2O1)N1CCCC1`, the INHIBITION came to 51%.

On to `COCCC(=O)NC(C)(C(N)=O)c1cccc(Cl)c1` (centres undefined), for which the INHIBITION turned out to be 26.4%.

Take `O=C(c1cc(Cl)c[nH]1)N1CCCC(c2cc(C(F)(F)F)[nH]n2)C1` (centres undefined): the INHIBITION was determined as 88.2%.

Take `Cc1ccc(NC(=O)Cc2cnc3n(C)c(=O)[nH]c(=O)n23)cc1`: the INHIBITION is given as 0.207%.

As for `Cc1noc(-c2ccc(N(C)Cc3ccncc3C)nc2)n1`, the INHIBITION is given as -3.58%.

With `CNS(=O)(=O)c1ccc(CNC(=O)c2c(C)oc(C)c2C)cc1`, the INHIBITION is -6.14%.

Regarding `CN(Cc1cn2c(n1)CN(Cc1ccsc1)CC2)Cc1ccco1`, the INHIBITION is listed as 31.1%.

Consider `CCNC(=O)CN1CCN(Cc2nc3c(F)cccc3n2CC)CC1`, for which the INHIBITION is 30.85%.

Regarding `Cc1cnccc1N1CCN(C(=O)CCCN2CCCCC2)CC1`, the INHIBITION is 21.7%.

Regarding `CCC[C@@H]1CN(Cc2ccccc2C#N)C[C@H]1NC(C)=O`, the INHIBITION amounted to 17.5%.

In the case of `Nc1nccc(N2CCC(Cc3ccccc3Cl)(C(=O)O)CC2)n1`, the INHIBITION was 23.5%.

Take `Cc1noc(C)c1CN1Cc2ccnn2CC(C(=O)NCC2CC2)C1` (centres undefined): the INHIBITION is 85.8%.

Source of the values: ChEMBL document CHEMBL4513216, “Probing the Open Global Health Chemical Diversity Library for Multistage-Active Starting Points for Next-Generation Antimalarials” (ACS Infect Dis, 2020).
